Structures are written as SMILES. The whole screen tested about 360,000 compounds, of which about 11,000 (3.1%) were called active. Not shown: some 4% with an inconclusive outcome. The full list was thinned out, with actives kept by preference. A number with no mark means an inactive call. Calls follow the shape of the dose curve; as a rule, active = well fitted inhibition curve with a large enough effect; inconclusive = small, poorly fitted or top-dose-only effect; inactive = no such curve, though single readings can be large or run the other way.
% is scaled to controls: 0 for no effect and ±100 for the full control effect; potency is read from the fitted curve at half-maximal effect.

This experiment deals with Schistosoma mansoni thioredoxin glutathione reductase (TGR) (UniProt Q962Y6). The experiment can be described thus: qHTS Assay for the Inhibitors of Schistosoma Mansoni Peroxiredoxins. Also: nearly all actives have a fitted effect of over 60% in size. The settings on record: purified TGR, DTNB reduction, TNB absorbance 405 nm; series mostly up to 114 µM; activity change, negative = inhibition: at the top concentration. The method, boiled down:
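TGR 20 nM + NADPH 100 uM (dispensed conc.), cpd preinc 15 min RT; start with NADPH (500 uM addition) then DTNB (15 mM addition). Kinetic TNB absorbance, 405 nm filter. Four-parameter Hill fit across titration.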
Take `COc1ccc(CCNC(=O)C(Sc2ccccn2)c2ccccc2)cc1OC` (stereo not given): the “activity change, negative = inhibition” value is 2.91%.

As for `Cc1[nH]c2ccccc2c1C(=O)CN1CCCC(C)C1` (stereo not given), the Potency was 25.1 µM (active).

With `Cn1sc(=O)c2cc(S(=O)(=O)NC3CC3)ccc21`, the Potency is 1.58 µM (active).

For `COC(=O)C1=C(C)NC(=O)/C1=C/c1ccc(CNS(=O)(=O)c2ccc(C)cc2)o1`, the Potency was 22.4 µM (active).

For the compound `COC(=O)COc1cc(C)cc2oc(=O)c3c(c12)CCCC3`, the “activity change, negative = inhibition” value is -5.38%.

In the case of `O=C(CNS(=O)(=O)c1ccccc1)N1CCN(C(=O)c2ccco2)CC1`, the “activity change, negative = inhibition” value was -24.4%.

In the case of `CCOc1ccc(Nc2ncnc3scc(-c4ccc(OC)cc4)c23)cc1`, the “activity change, negative = inhibition” value was 11.5%.

Turning to `CCc1nnc(SCc2nc(-c3cccc(C)c3)oc2C)c2cc3sc(C)cc3n12`, the “activity change, negative = inhibition” value is 20.7%.

In the case of `O=C(O)c1ccc(Nc2nc(-c3ccccc3)c3cc(Br)ccc3n2)cc1`, the “activity change, negative = inhibition” value was 1.15%.

With `COc1cc(Cl)c(C)cc1NC(=O)CCc1nc2cccnc2n1Cc1cccs1`, the “activity change, negative = inhibition” value was -18.2%.

`O=C(CSc1nccn1C1CCCC1)Nc1cc(C(F)(F)F)ccc1Cl`: the “activity change, negative = inhibition” value is 6.6%.

`Cc1ccc(Cl)cc1NC(=O)CCS(=O)(=O)c1ccc(Br)s1`: the “activity change, negative = inhibition” value is -2.26%.

Consider `COc1ccc(-c2cc(C(=O)Nc3sc4c(c3C(N)=O)CCCC4)no2)cc1`, for which the “activity change, negative = inhibition” value was -10%.

On to `CCCSc1ncc(Cl)c(C(=O)Nc2c(C(=O)Nc3ccccc3)oc3ccccc23)n1`, for which the “activity change, negative = inhibition” value is -0.707%.

Take `CC1=C(C(=O)Nc2ccccc2)C(c2ccc(C)cc2)n2nc(SCc3ccccc3C)nc2N1` (stereo not given): the “activity change, negative = inhibition” value is 4.56%.

Take `CCCCOC(=O)CSc1ncnc2sc3c(c12)CCC(C)C3` (stereo not given): the “activity change, negative = inhibition” value was 0.934%.

In the case of `Cc1ccc(NC(=O)CSc2nc3c(c(=O)[nH]2)CN(Cc2ccc4c(c2)OCO4)CC3)cc1C`, the “activity change, negative = inhibition” value was 0.576%.

With `CCCNC(=O)C1CCC(Cn2c(=O)c3sccc3n(Cc3ccccc3F)c2=O)CC1` (stereo not given), the Potency result is “inactive”.

With `O=C(NCCc1csc(-c2ccc(C(F)(F)F)cc2)n1)C(=O)Nc1ccc(F)c(Cl)c1`, the “activity change, negative = inhibition” value is 5.45%.

In the case of `COc1ccc(NC(=O)Nc2cccc(-c3noc(C)n3)c2)cc1`, the “activity change, negative = inhibition” value is -2.78%.

With `CC(C)(O)C(=O)NN(C(=O)c1ccccc1)c1cccc(Br)c1`, the “activity change, negative = inhibition” value is 1.33%.

On to `CNc1ccc(-c2nc(-c3ccccc3C)no2)cc1[N+](=O)[O-]`, for which the “activity change, negative = inhibition” value was -3.25%.

With `CCCCC(CC)CNC(=O)C1CCN(S(=O)(=O)c2cccc3nsnc23)CC1` (stereo not given), the “activity change, negative = inhibition” value is -3.56%.

`COc1ccc(C2CC(=O)N(Cc3ccccc3C)c3c2c(C)nn3-c2nc(C)cc(C)n2)c(OC)c1` (stereo not given): the “activity change, negative = inhibition” value is 5.51%.

Consider `CC1CCN(C(=O)COC(=O)CCC(=O)c2cccs2)CC1`, for which the “activity change, negative = inhibition” value is -0.877%.

Turning to `CCc1ccc(CNC(=O)c2cc3cc4ccc(OC)cc4nc3o2)cc1`, the “activity change, negative = inhibition” value was 15%.

As for `COc1ccc(N2C(=O)/C(=C/c3ccco3)C(=O)NC2=S)cc1`, the Potency is 14.1 µM (active).

`Cc1ccc(-c2csc(N(Cc3ccco3)C(=O)c3cccs3)n2)cc1`: the “activity change, negative = inhibition” value is 2.38%.

Regarding `O=C(NC(=S)Nc1cc(C(F)(F)F)ccc1N1CCOCC1)c1ccc(-c2cccc(Cl)c2)o1`, the “activity change, negative = inhibition” value was -12.5%.

As for `O=C(CN1C(=O)COc2ccc(Cl)cc21)Nc1ccc(N2CCOCC2)cc1`, the “activity change, negative = inhibition” value is -47.8%.

Regarding `Cc1csc2nc(COC(=O)c3ccccc3NC(=O)c3ccccc3Cl)cc(=O)n12`, the “activity change, negative = inhibition” value is 1.82%.

Regarding `Cc1ccccc1Nc1nn2c(=O)c3ccc(C(=O)NCCc4ccc(Cl)cc4)cc3nc2s1`, the “activity change, negative = inhibition” value was -12.3%.

Consider `Oc1ccc(C2Nc3cccc4cccc(c34)N2)cc1`, for which the Potency was 14.1 µM (active).

With `Cc1nn(CC(=O)NCc2ccccn2)c(C)c1[N+](=O)[O-]`, the “activity change, negative = inhibition” value is 3.91%.

For `Cc1cccc(NC(=O)CSc2nc3c([nH]c4ccccc43)c(=O)n2-c2cc(C)cc(C)c2)c1`, the “activity change, negative = inhibition” value was 4.01%.

For `NC(=O)C1=C[C@H](c2csc3ccccc23)C[C@H](OCc2ccc(CO)cc2)O1`, the “activity change, negative = inhibition” value is -2.62%.

As for `N#Cc1cccc(CN2CCC(=O)N(CCO)CC2)c1`, the “activity change, negative = inhibition” value was 0.227%.

Consider `COc1ccc(-c2cn(-c3ccc(C)cc3)c(=O)n2CC(=O)Nc2ccc(OC)c(OC)c2)cc1`, for which the “activity change, negative = inhibition” value is -2.58%.

As for `Cc1ccc2nc(COc3ccc(NC(=O)COc4ccccc4F)cc3)cc(=O)n2c1`, the “activity change, negative = inhibition” value was 2.09%.

As to `COC(=O)c1ccc(-c2c(-c3ccccc3)ncc3cc(OC)c(OC)cc23)cc1`, the Potency is 14.1 µM (active).

With `Cc1c2cnn(CC(=O)NCCCN3CC(C)CC(C)C3)c(=O)c2c(C)n1Cc1ccc(Cl)cc1` (stereo not given), the “activity change, negative = inhibition” value was -1.92%.

Regarding `CCc1cccc(C)c1NS(=O)(=O)c1ccc(-c2cc(C)no2)s1`, the “activity change, negative = inhibition” value is -0.715%.

Take `COc1ccc(CNC(=O)c2cc3c(s2)-c2ccccc2OC3)cc1`: the “activity change, negative = inhibition” value was 0.527%.

Turning to `O=C(CSc1nc(=O)[nH]c2c1CCCC2)Nc1cc(C(F)(F)F)ccc1Cl`, the “activity change, negative = inhibition” value is -0.322%.

`Cc1oc2ccc(O)c(CN3CCCCC3)c2c1C(=O)Nc1cccc(C(F)(F)F)c1`: the “activity change, negative = inhibition” value was 9.2%.

Take `CCOC(=O)CSc1ccccn1`: the “activity change, negative = inhibition” value was 2.94%.

For `Cc1oc(-c2ccccc2Cl)[n+]([O-])c1C`, the Potency was 31.6 µM (active).

On to `COc1cccc(NC(=O)N2CCCC2C(=O)NC2CCCCC2)c1` (stereo not given), for which the “activity change, negative = inhibition” value was 4.18%.

Regarding `CN(C)[C@@H]1C(=O)C(C(N)=O)=C(O)[C@@]2(O)C(=O)C3=C(O)c4c(O)ccc(Cl)c4[C@@H](O)[C@H]3C[C@@H]12`, the Potency is 39.8 µM (active).

Regarding `COc1ccc(C)cc1NC(=O)CN1c2cccc3cccc(c23)S1(=O)=O`, the “activity change, negative = inhibition” value is -12.4%.
